The values that follow come from ChEMBL document CHEMBL2218924, “A broad activity screen in support of a chemogenomic map for kinase signalling research and drug discovery” (Biochem J, 2013).

For assay [1], the target named is Tyrosine-protein kinase SYK (Homo sapiens) (UniProt P43405). Particulars: at 10 µM.
The target in assay [2] is T1, Mitogen-activated protein kinase kinase kinase 7 (Homo sapiens) (UniProt O43318).
T1 sequence (whole entry): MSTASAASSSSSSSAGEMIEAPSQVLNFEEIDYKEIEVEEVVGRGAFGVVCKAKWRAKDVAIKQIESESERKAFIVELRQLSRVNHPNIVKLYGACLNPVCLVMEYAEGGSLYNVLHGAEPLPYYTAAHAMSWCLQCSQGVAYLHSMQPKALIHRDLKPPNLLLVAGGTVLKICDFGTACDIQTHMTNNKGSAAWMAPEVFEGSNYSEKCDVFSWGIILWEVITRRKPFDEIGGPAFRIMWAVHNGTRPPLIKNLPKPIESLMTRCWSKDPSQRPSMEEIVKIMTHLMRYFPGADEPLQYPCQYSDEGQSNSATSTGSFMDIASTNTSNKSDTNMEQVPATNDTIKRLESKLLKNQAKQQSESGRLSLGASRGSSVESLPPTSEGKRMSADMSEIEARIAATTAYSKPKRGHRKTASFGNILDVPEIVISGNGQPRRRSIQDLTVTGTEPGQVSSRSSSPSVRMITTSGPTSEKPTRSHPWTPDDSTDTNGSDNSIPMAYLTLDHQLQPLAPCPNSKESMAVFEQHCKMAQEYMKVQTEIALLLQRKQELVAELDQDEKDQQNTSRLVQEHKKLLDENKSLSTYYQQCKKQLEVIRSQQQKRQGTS
As to conditions: at 1 µM.

Assay [3] has as its target T1, Mitogen-activated protein kinase kinase kinase 7 (Homo sapiens). As to conditions: at 10 µM.
In assay [4] the target is T2, Serine/threonine-protein kinase TAO1 (Homo sapiens) (UniProt Q7L7X3).
T2 sequence (whole entry): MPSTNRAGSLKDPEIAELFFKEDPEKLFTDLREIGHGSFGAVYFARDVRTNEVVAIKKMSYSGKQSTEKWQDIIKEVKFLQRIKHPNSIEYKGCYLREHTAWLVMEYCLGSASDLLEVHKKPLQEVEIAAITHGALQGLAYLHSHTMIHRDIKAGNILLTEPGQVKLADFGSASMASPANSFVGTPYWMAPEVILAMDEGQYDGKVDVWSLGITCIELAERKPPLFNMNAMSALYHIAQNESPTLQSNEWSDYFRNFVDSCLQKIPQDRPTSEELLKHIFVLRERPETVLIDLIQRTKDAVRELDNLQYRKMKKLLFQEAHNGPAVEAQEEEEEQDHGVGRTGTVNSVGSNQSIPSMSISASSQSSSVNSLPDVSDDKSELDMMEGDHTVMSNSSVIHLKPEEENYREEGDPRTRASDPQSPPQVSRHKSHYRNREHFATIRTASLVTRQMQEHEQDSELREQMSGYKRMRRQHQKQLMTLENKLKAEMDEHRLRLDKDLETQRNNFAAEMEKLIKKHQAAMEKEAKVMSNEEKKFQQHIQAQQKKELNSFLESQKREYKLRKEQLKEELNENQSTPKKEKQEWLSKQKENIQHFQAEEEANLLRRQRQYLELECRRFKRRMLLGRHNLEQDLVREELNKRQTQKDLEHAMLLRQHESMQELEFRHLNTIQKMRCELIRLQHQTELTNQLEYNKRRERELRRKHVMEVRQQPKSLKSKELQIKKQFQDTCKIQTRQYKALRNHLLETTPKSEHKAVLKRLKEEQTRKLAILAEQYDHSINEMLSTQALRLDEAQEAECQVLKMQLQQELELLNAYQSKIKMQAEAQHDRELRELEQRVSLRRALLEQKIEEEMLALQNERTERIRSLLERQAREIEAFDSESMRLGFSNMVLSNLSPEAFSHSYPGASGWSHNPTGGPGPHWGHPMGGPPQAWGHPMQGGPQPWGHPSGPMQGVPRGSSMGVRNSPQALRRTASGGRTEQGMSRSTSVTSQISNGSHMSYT
As to conditions: at 1 µM.

Assay [5] deals with T2, Serine/threonine-protein kinase TAO1 (Homo sapiens). As to conditions: at 10 µM.
The target in assay [6] is T3, Serine/threonine-protein kinase TAO2 (Homo sapiens) (UniProt Q9UL54).
T3 sequence (whole entry): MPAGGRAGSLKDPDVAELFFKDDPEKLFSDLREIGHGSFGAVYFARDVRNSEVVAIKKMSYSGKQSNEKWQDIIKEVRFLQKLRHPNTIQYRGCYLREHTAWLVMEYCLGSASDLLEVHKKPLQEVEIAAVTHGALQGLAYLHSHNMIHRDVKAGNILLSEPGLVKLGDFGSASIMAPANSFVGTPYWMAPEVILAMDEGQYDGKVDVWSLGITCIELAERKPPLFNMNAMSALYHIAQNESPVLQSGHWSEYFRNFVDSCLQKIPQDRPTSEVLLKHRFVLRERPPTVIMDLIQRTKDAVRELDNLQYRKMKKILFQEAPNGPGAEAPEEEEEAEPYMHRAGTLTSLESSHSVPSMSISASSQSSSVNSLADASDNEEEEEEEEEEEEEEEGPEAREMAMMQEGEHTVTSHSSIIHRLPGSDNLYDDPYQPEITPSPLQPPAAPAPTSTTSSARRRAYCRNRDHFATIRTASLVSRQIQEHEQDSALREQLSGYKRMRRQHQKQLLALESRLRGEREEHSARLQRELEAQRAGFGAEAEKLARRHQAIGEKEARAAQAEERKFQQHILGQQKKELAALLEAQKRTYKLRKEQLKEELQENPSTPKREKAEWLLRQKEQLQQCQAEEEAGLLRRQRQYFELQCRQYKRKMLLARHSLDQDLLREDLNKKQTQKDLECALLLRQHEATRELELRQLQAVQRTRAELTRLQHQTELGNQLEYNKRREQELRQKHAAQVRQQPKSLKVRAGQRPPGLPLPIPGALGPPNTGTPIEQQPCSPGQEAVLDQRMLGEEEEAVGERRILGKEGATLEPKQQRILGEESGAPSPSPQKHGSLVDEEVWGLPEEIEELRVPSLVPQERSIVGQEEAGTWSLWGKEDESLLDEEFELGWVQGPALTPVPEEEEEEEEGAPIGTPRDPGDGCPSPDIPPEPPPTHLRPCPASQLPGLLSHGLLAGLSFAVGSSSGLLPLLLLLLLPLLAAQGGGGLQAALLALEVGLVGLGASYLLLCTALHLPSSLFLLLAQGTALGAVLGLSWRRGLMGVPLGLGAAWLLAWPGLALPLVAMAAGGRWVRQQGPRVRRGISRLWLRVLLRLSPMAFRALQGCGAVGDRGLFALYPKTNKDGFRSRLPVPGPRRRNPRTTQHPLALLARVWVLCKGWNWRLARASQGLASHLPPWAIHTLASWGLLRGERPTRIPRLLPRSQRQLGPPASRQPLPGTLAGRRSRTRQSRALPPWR
As to conditions: at 1 µM.

The target in assay [7] is T3, Serine/threonine-protein kinase TAO2 (Homo sapiens). As to conditions: at 10 µM.
The target in assay [8] is T4, Serine/threonine-protein kinase TAO3 (Homo sapiens) (UniProt Q9H2K8).
T4 sequence (whole entry): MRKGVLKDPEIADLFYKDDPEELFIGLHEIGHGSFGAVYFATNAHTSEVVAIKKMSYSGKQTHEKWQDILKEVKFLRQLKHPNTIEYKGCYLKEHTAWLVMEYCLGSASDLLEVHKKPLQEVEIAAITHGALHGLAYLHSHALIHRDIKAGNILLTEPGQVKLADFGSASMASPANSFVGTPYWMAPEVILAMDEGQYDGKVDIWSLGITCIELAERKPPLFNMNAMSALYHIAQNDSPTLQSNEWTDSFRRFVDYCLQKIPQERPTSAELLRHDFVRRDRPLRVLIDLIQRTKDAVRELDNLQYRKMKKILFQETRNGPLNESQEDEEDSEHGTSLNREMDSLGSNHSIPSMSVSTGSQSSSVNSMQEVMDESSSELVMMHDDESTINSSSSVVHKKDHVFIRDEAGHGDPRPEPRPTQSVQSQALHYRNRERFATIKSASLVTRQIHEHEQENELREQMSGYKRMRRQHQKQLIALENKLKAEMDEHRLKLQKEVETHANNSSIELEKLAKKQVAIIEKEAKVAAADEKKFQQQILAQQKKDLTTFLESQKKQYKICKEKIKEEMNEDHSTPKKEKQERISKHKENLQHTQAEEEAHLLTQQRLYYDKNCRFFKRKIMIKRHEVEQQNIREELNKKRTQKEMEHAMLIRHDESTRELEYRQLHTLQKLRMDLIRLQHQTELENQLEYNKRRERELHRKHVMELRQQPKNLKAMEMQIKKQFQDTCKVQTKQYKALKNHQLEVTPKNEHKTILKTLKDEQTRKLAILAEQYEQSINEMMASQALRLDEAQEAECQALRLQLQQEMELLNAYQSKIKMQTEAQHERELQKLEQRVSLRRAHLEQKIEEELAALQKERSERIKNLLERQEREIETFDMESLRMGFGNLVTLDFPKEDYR
Particulars: at 1 µM.

In assay [9] the target is T4, Serine/threonine-protein kinase TAO3 (Homo sapiens). As to conditions: at 10 µM.
In assay [10] the target is T5, Serine/threonine-protein kinase TBK1 (Homo sapiens) (UniProt Q9UHD2).
T5 sequence (whole entry): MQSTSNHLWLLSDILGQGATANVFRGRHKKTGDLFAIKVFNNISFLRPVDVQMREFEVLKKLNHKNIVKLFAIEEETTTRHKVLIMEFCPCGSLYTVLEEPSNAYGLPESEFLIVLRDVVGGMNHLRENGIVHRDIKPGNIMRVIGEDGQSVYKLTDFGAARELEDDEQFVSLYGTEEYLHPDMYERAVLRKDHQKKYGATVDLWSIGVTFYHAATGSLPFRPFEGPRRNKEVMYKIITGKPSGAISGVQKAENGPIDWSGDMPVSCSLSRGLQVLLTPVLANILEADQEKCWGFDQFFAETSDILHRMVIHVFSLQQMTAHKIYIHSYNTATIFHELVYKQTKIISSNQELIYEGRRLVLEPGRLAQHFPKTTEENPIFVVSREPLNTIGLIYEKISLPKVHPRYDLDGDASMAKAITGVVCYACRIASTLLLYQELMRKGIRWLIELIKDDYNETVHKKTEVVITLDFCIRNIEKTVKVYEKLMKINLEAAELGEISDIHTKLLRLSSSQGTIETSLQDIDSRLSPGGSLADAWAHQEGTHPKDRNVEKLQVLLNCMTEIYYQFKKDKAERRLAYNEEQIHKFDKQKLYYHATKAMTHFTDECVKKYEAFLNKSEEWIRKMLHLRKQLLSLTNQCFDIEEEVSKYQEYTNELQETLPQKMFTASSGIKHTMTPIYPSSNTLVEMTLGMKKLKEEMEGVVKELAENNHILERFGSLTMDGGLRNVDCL
As to conditions: at 1 µM.

Regarding `CO[C@H]1[C@@H](OC)C[C@H](C)[C@@H](OC)C2=CC(=O)C=C(NC(=O)/C(C)=C/C=C/[C@H](OC)[C@@H](OC(N)=O)/C(C)=C/[C@@H]1C)C2=O`, the residual activity turned out to be 87% in [1]; 96% in assay [2]; 94% in assay [3]; 98% in [4]; 89% in assay [5]; 99% in assay [6]. Also, the residual activity in assay [7] was 93%; in [8] it was 107%; in assay [9], 95%; in [10], 77%.
